This note sets out measurements from PubChem BioAssay (Tox21).

Values without a mark were called inactive. Inconclusive results are not listed. Active and inactive are the calls of the source. Unless noted, calls follow the shape of the dose curve; as a rule, active = well fitted curve in the direction sought with a large enough effect in the repeat runs; inconclusive = weak or mixed curves; inactive = no such curve, though single readings can be large; an effect the other way counts as inactive or inconclusive.

Experiment [1] can be described thus: qHTS assay for small molecules that induce genotoxicity in human embryonic kidney cells expressing luciferase-tagged ATAD5 (AID 651632). Also: nearly all actives have a fitted effect of over 15% in size. In short, it runs like this: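 Increased luciferase signal from ATAD5-tagged reporter cells indicates DNA-damage-driven ATAD5 induction. HEK293T cells are treated for 16 hr at 37C before detection with Amplite.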
A general note: In qHTS, concentration-response curves come from the screen itself.

Experiment [2] in a line: qHTS assay for small molecule agonists of the p53 signaling pathway - cell viability (AID 651633; calls by dose curve; also: series mostly up to about 83 µM; nearly all actives have a fitted effect of over 30% in size). Put shortly:
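p53RE-bla cells were treated with compound for 16 hours at 37 C. Cytotoxicity was then measured as CellTiter-Glo luminescence after 30 min at room temperature.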

Experiment [3] in a line: qHTS assay for small molecules that induce genotoxicity in human embryonic kidney cells expressing luciferase-tagged ATAD5 - cell viability (AID 651634; calls by dose curve; also: nearly all actives have a fitted effect of over 25% in size). Put shortly:
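Cytotoxicity counterscreen in HEK293T cells bearing an ATAD5-luciferase reporter: live-cell protease activity measured by CellTiter-Fluor fluorescence after 15.5 hr compound exposure.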

Experiment [4] is described as follows: qHTS assay for small molecule disruptors of the mitochondrial membrane potential - cell viability (AID 720634; calls by dose curve;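 also: human HepG2 liver cancer cells; series mostly up to about 83 µM; nearly all actives have a fitted effect of over 20% in size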). Put shortly:
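After overnight attachment at 37 C, HepG2 cells received compound or DMSO vehicle for 1 hr. Viability is then taken from ATP-driven luminescence following a 30 min room-temperature CellTiter-Glo step.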

Experiment [5] in a line: qHTS assay to test for compound auto fluorescence at 590 nm (red) in HepG2 cells (AID 720674). In short, it runs like this: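 Seeding: 2,000 HepG2 cells/well, MEM/10% FBS, overnight 37 C. Dosing: compound vs DMSO. Incubation: 1 hr, 37 C, 5% CO2. Read: fluorescence 540 ex/590 em, Rose Bengal sodium as red reference.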
Experiment [6] in a line: qHTS assay to test for compound auto fluorescence at 535 nm (green) in HepG2 cells (AID 720675).
Experiment [7] can be described thus: qHTS assay to test for compound auto fluorescence at 460 nm (blue) in HEK293 cells (AID 720678). In short, it runs like this: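 HEK293 cells (2,000/well, medium with 10% dialyzed FBS) attached 4-5 hr, then exposed to compound overnight at 37C, 5% CO2. Blue fluorescence read at 405/460 nm, with triamterene as reference fluorophore.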
Experiment [8] can be described thus: qHTS assay to test for compound auto fluorescence at 590 nm (red) in HEK293 cells (AID 720679). In short, it runs like this:
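HEK293 cells (2,000/well, 10% dialyzed FBS) attached 4-5 hr, then dosed with compound or DMSO and incubated overnight at 37C, 5% CO2. Red fluorescence read at 540/590 nm, Rose Bengal sodium as reference fluorophore.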

Experiment [9] is described as follows: qHTS assay for small molecule agonists of the p53 signaling pathway (AID 651631; calls by dose curve; also: nearly all actives have a fitted effect of over 15% in size). In short, it runs like this:
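Readout was fluorescence from the LiveBLAzer FRET substrate, applied for 2 h at room temperature after 16 h compound exposure at 37 °C. Cells were the p53RE-bla HCT-116 line, with beta-lactamase driven by p53 response elements.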

A short description of experiment [10]: qHTS assay for small molecule disruptors of the mitochondrial membrane potential (AID 720635). Also: potency is read from the fitted curve at half-maximal effect. Put shortly:
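HepG2 cells exposed to compound 1 hr at 37C, then Mito-MPS dye 30 min. Ratio read of aggregate (540/590 nm) versus monomer (490/535 nm) fluorescence.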
% is scaled to controls: 0 for no effect and ±100 for the full control effect.

`O=Cc1ccc(Cl)c(Cl)c1`: the Potency entry in experiment [1] and in experiment [3] was “inactive” in each case. Moreover, the outcome in [2], in experiment [4], in experiment [5], in experiment [6], in experiment [7] and in experiment [8] was inactive.

Turning to `CC(C)NCC(O)COc1cccc2[nH]ccc12` (stereo not drawn), the call in experiment [9], in experiment [2], in [4], in [5], in [6] and in experiment [7] was inactive. Further, the result in experiment [8] was inactive. For the same compound, the Potency result in [10] is “inactive”.

For `O=C(NCC(O)CO)c1c(I)c(C(=O)NCC(O)CO)c(I)c(N(CCO)C(=O)CO)c1I` (stereo not drawn), the call in [9], in experiment [2] and in experiment [4] was inactive. Besides, the Potency result in [3] and in experiment [10] was “inactive” in each case. The fluorescence, relative to Rose Bengal in experiment [5] was -0.211% [at 18.6 µM]. In addition, the fluorescence, % of fluorescein control in experiment [6] is -0.0278% [at 18.6 µM]. In addition, the fluorescence, % of triamterene in experiment [7] was 0.0229% [at 18.6 µM]. Moreover, in experiment [8], the fluorescence, % of fluorescent control was -0.351% [at 18.6 µM].

As to `O=C(O)c1ccc(Cl)cc1Cl`, the Potency entry in experiment [1], in experiment [3] and in [10] was “inactive” each time. Besides, the result in experiment [2], in [4], in experiment [5], in experiment [6], in experiment [7] and in experiment [8] was inactive.

Take `C[C@H](CCC(=O)O)[C@H]1CC[C@H]2[C@@H]3C(=O)C[C@@H]4CC(=O)CC[C@]4(C)[C@H]3CC(=O)[C@]12C`: the Potency entry in experiment [1] and in experiment [3] was “inactive” throughout. Further, the compound was classed as inactive in experiment [2], in experiment [4], in experiment [5], in experiment [6], in experiment [7] and in experiment [8].

As for `CC(=O)Nc1cccc(C)c1`, the Potency result in experiment [1], in experiment [3] and in experiment [10] was “inactive” in each case. The compound was classed as inactive in experiment [2], in experiment [4], in [5], in experiment [6] and in experiment [8].

`Nc1ncnc(Nc2ccccc2)n1`: the Potency result in experiment [1], in [3] and in experiment [10] was “inactive” in each case. Also, the result in experiment [2], in [4], in experiment [5], in experiment [6], in [7] and in experiment [8] was inactive.

As to `O=P(O)(O)OP(=O)(O)O`, the compound was called inactive in experiment [9], in [2], in experiment [4], in experiment [5], in experiment [6] and in [7]. In addition, the outcome in [8] was inactive. Besides, the Potency result in [3] and in experiment [10] was “inactive” each time.

`COC(=O)CCc1ccc(OCC(O)CNC(C)C)cc1` (stereo not drawn): the Potency entry in [1], in experiment [3] and in experiment [10] was “inactive” in each case. In addition, the compound was classed as inactive in experiment [2], in experiment [4], in [5], in experiment [6], in experiment [7] and in experiment [8].

`CCCCCCOc1ccccc1C(N)=O`: the Potency result in [1] and in [3] was “inactive” in each case. The call in experiment [2], in [4], in experiment [5], in [6], in experiment [7] and in [8] was inactive. Besides, in experiment [10], the Potency was 6.68 µM (active).

Turning to `C=CC(OCC)OCC`, the compound was classed as inactive in experiment [9], in experiment [2], in [4], in experiment [5], in [6] and in [7]. Further, in [8], the result was inactive. Besides, the Potency result in [3] is “inactive”.

`O=C(CCN1CCN(CCO)CC1)N1c2ccccc2Sc2ccc(C(F)(F)F)cc21`: the Potency result in [1] and in [3] was “inactive” each time. The outcome in experiment [2], in [4], in experiment [5], in experiment [6], in experiment [7] and in [8] was inactive.

As to `COc1cc(N)ccc1C`, the Potency result in [1] and in experiment [10] was “inactive” throughout. Also, the compound was called inactive in [2], in experiment [4], in experiment [5], in [6], in experiment [7] and in [8].

Regarding `O=S(=O)(O)c1ccc2cc(O)c(S(=O)(=O)O)cc2c1`, the Potency entry in experiment [1] and in experiment [3] was “inactive” in each case. Also, the compound was called inactive in experiment [2], in experiment [4], in experiment [5], in [6] and in experiment [8].

In the case of `CC(=O)Nc1ccc(S(=O)(=O)Cl)cc1`, the result in experiment [2], in experiment [4], in experiment [5], in experiment [6] and in [8] was inactive. The Potency result in [3] was “inactive”.

For the compound `CCCCCCCCCCl`, the Potency entry in experiment [1], in [3] and in [10] was “inactive” throughout. Also, the result in experiment [4], in [5], in [6] and in [8] was inactive.

As to `OC[C@H](Cc1cccc(O)c1)[C@H](CO)Cc1cccc(O)c1`, the Potency result in [1] and in [3] was “inactive” in each case. Also, the compound was called inactive in [2], in experiment [4], in [5], in experiment [6], in experiment [7] and in [8].

For `COP(=O)(OC)OC(c1ccc(Cl)cc1)P(=O)(OC)OC` (stereo not drawn), the Potency entry in experiment [1], in experiment [3] and in experiment [10] was “inactive” throughout. Besides, the result in [4], in experiment [5], in experiment [6], in [7] and in [8] was inactive.

Regarding `COc1ccc2c(c1OC)C(=O)O[C@@H]2[C@H]1c2c(cc3c(c2OC)OCO3)CCN1C`, the Potency entry in [1] and in [10] was “inactive” throughout. The outcome in [2], in experiment [4], in experiment [5], in experiment [6], in experiment [7] and in experiment [8] was inactive.

In the case of `CC(C)(C)OC(=O)c1ccc(O)cc1`, the Potency result in [1] and in experiment [3] was “inactive” throughout. Besides, the compound was classed as inactive in [2], in [5], in experiment [6], in experiment [7] and in experiment [8]. Further, in experiment [10], the Potency is 21.7 µM (active).

With `O=C1c2ccccc2C(=O)c2cc(S(=O)(=O)O)ccc21`, the Potency entry in [1] and in [3] was “inactive” in each case. The compound was classed as inactive in experiment [2], in experiment [4], in experiment [5], in [6], in experiment [7] and in [8].

`CC/C=C\CC1=C(C)CCC1=O`: the Potency entry in experiment [1] and in [3] was “inactive” each time. Also, the outcome in [2], in experiment [4], in [5], in experiment [6], in experiment [7] and in experiment [8] was inactive.
